Assay results taken from PubChem BioAssay (EPA / NIEHS).
Inconclusive results are not listed. Active and inactive are the calls of the source. Rule for the calls: active = hit-call score of the fitted dose curve at least 0.9, where 1 is the maximum; inconclusive = response in the unintended direction; inactive = score below 0.9.

How the values were obtained:
[1] = TOX21_p53_BLA_p2_viability: Viability Assessment in the Tox21 HCT-116 p53 Agonism Beta-lactamase Assay, Phase 2 (AID 2283591);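 note: compound exposure lasted 16 h at 37 °C; actives lower the ATP signal meaning cytotoxicity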
Procedure, shortened: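 HCT116 p53-bla cells, 4000/well, dosed after 5 h plating (217-fold dilution of DMSO stocks) and incubated 16 h at 37C. Viability taken as cellular ATP by CellTiter-Glo luminescence after 30 min RT; signal loss marks cytotoxicity.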

[2] = molecular target: Cellular tumor antigen p53 (Homo sapiens) (UniProt P04637); assay: TOX21_p53_BLA_p2_ratio: Tox21 HCT-116 p53 Agonism Beta-lactamase Assay, Ratio, Phase 2 (AID 2283592)
Procedure, shortened: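 Ratio endpoint: beta-lactamase cleavage of CCF4-AM, blue (460 nm) over green (530 nm). HCT116 reporter line; 16 h treatment, 37C; substrate 2 h RT.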

[3] = TOX21_p53_BLA_p3_viability: Viability Assessment in the Tox21 HCT-116 p53 Agonism Beta-lactamase Assay, Phase 3 (AID 2283593);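 note: cells exposed to compound for 16 h before reading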
Procedure, shortened: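 HCT116 cells, 4000/well, dosed 5 h after plating by pin transfer (217-fold dilution from DMSO stock) and incubated 16 h at 37C, 5% CO2. Viability read as ATP luminescence with CellTiter-Glo after 30 min at room temperature.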

[4] = molecular target: Cellular tumor antigen p53 (Homo sapiens) (UniProt P04637); assay: TOX21_p53_BLA_p3_ratio: Tox21 HCT-116 p53 Agonism Beta-lactamase Assay, Ratio, Phase 3 (AID 2283596)
Procedure, shortened: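 Cells were seeded at 4000/well, rested 5 h at 37C, then dosed with DMSO compound solutions (217-fold dilution) for 16 h. CCF4-AM substrate was loaded for 2 h at room temperature, and the 460/530 nm emission ratio was fitted for gain of signal versus DMSO.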

[5] = TOX21_p53_BLA_p4_viability: Viability Assessment in the Tox21 HCT-116 p53 Agonism Beta-lactamase Assay, Phase 4 (AID 2283597);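 note: hits lower the luminescence signal meaning cytotoxicity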
Procedure, shortened: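 Cytotoxicity was inferred from loss of CellTiter-Glo luminescence. HCT116 cells had been dosed with compounds after 5 h plating, incubated 16 h at 37C and 5% CO2, and exposed to the CCF4-AM substrate for 2 h.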

[6] = molecular target: Cellular tumor antigen p53 (Homo sapiens) (UniProt P04637); assay: TOX21_p53_BLA_p5_ratio: Tox21 HCT-116 p53 Agonism Beta-lactamase Assay, Ratio, Phase 5 (AID 2283599)
Procedure, shortened: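 HCT-116 p53-bla cells (4000/well) plated 5 h, dosed with compound (217-fold DMSO dilution) for 16 h at 37 C; CCF4-AM substrate 2 h at room temperature. Activity is the 460/530 nm emission ratio (405 nm excitation), fitted in gain-of-signal direction versus DMSO.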

[7] = TOX21_p53_BLA_p5_viability: Viability Assessment in the Tox21 HCT-116 p53 Agonism Beta-lactamase Assay, Phase 5 (AID 2283600)
Procedure, shortened: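 Luciferase-coupled ATP quantitation of cells treated for 16 h (37C, 5% CO2) with test chemicals delivered in DMSO via a 217-fold dilution; 4000 cells/well; reagent incubated 30 min at room temperature before luminescence reading.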

[8] = molecular target: Cellular tumor antigen p53 (Homo sapiens) (UniProt P04637); assay: TOX21_p53_BLA_p4_ratio: Tox21 HCT-116 p53 Agonism Beta-lactamase Assay, Ratio, Phase 4 (AID 2283601)
Procedure, shortened: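 HCT-116 p53 beta-lactamase reporter cells (4000/well) preincubated 5 h, then compound (217-fold dilution of DMSO stock) for 16 h at 37C. CCF4-AM substrate added 2 h at room temperature; 460/530 nm emission ratio fitted upward versus DMSO.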

Measured: AC50

Chain of Cellular tumor antigen p53 (Homo sapiens) (P04637 whole entry, looked up): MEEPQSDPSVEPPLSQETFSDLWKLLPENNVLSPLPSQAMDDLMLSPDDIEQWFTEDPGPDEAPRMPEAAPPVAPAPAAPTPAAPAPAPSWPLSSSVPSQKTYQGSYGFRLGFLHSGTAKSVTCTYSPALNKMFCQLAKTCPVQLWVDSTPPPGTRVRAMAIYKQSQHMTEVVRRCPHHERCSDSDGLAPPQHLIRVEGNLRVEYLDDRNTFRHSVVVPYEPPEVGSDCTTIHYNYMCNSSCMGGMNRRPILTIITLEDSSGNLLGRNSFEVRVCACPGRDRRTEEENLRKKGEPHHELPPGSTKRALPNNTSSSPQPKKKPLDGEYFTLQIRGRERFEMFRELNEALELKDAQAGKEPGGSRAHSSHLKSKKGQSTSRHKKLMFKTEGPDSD

COc1cc2ncnc(Nc3ccc(F)c(Cl)c3)c2cc1OCCCN1CCOCC1
inactive: [1] | [2] | [3] | [4] | [6] | [7] | [8]
active: [5] 40.7 µM

COc1cc2c(Nc3ccc(Br)cc3F)ncnc2cc1OCC1CCN(C)CC1
inactive: [1] | [2] | [3] | [4] | [5] | [6] | [7] | [8]

NNc1ccc(C(=O)O)cc1
inactive: [1] | [2] | [3] | [4] | [5] | [6] | [8]

CC(=O)Nc1ccc(C)cc1
inactive: [1] | [2] | [3] | [4] | [5] | [6] | [8]

O=C(OCC1CO1)C1CCCCC1C(=O)OCC1CO1 (centres undefined)
active: [2] 61 µM
inactive: [1] | [3] | [4] | [5] | [6] | [8]

CC(C)(C)OC(=O)c1cccc(N)c1
inactive: [1] | [2] | [3] | [4] | [5] | [6] | [8]

NC(=O)c1ccccc1C(N)=O
inactive: [1] | [3] | [4] | [5] | [8]
active: [2] 72.7 µM | [6] 73.1 µM

N[C@@H](COP(=O)(O)O)C(=O)O
inactive: [1] | [2] | [3] | [4] | [5] | [6] | [8]

CCN1CCCC1CNC(=O)c1cc(S(=O)(=O)CC)ccc1OC (centres undefined)
inactive: [1] | [2] | [3] | [4] | [5] | [6] | [8]

OC[C@@H](O)[C@H](O)[C@H](O)[C@@H](O)CO
inactive: [1] | [2] | [3] | [4] | [5] | [6] | [8]

CCCCCCCCCOC(=O)c1ccc(O)cc1
inactive: [3] | [4] | [6]
active: [1] 53.3 µM | [2] 80.5 µM | [5] 23 µM | [8] 39.3 µM

O=C1C(c2[nH]c3ccccc3c2O)=Nc2ccccc21
inactive: [1] | [2] | [3] | [4] | [5] | [6] | [8]

CCCCC(=O)OCC(=O)[C@]1(O)Cc2c(O)c3c(c(O)c2[C@@H](O[C@H]2C[C@H](NC(=O)C(F)(F)F)[C@H](O)[C@H](C)O2)C1)C(=O)c1c(OC)cccc1C3=O
active: [2] 7.68 µM | [4] 8.58 µM | [6] 7.73 µM | [8] 5.24 µM
inactive: [1] | [3] | [5]

Cc1c(C(=O)NCCO)[n+](=O)c2ccccc2n1[O-]
inactive: [1] | [2] | [3] | [4] | [5] | [6] | [8]

C[C@@H]1C[C@H]2O[C@@]3(O[C@@H]2C(C)(C)O)[C@H](O)[C@@]2(C)[C@@H]4CC[C@H]5C(C)(C)[C@@H](O[C@@H]6OC[C@@H](O)[C@H](O)[C@H]6O)CC[C@@]56C[C@@]46CC[C@]2(C)[C@@H]13
inactive: [1] | [2] | [3] | [4] | [5] | [6] | [8]

COc1cc(C(=O)N2CCOCC2)cc(OC)c1OC
inactive: [1] | [2] | [3] | [4] | [5] | [6] | [8]

O=C1CCC(c2ccccc2)(C2CCN(Cc3ccccc3)CC2)C(=O)N1 (centres undefined)
inactive: [1] | [2] | [3] | [4] | [5] | [6] | [8]

C1CCN2C[C@@H]3C[C@@H](CN4CCCC[C@@H]34)[C@H]2C1
inactive: [1] | [2] | [3] | [4] | [5] | [6] | [8]

O=C(C=Cc1ccc(O)c(O)c1)O[C@@H]1C[C@@](OC(=O)C=Cc2ccc(O)c(O)c2)(C(=O)O)C[C@@H](O)[C@@H]1O
inactive: [1] | [2] | [3] | [4] | [5] | [6] | [8]

O=C1C(=Cc2cccs2)CCCC1=Cc1cccs1
inactive: [1] | [2] | [3] | [4] | [5] | [6] | [8]

CC(C)(S)C(=O)N[C@@H](CS)C(=O)O
inactive: [1] | [2] | [3] | [4] | [5] | [6] | [8]

COc1ccc(N)c(OC)c1
inactive: [1] | [2] | [3] | [4] | [5] | [6] | [8]

CO[C@H]1/C=C/O[C@@]2(C)Oc3c(C)c(O)c4c(O)c(cc(O)c4c3C2=O)NC(=O)/C(C)=C\C=C\[C@H](C)[C@H](O)[C@@H](C)[C@@H](O)[C@@H](C)[C@H](OC(C)=O)[C@@H]1C
inactive: [1] | [2] | [3] | [4] | [5] | [6] | [8]

CS(=O)(=O)Nc1ccc([N+](=O)[O-])cc1Oc1ccccc1
inactive: [1] | [2] | [3] | [4] | [5] | [6] | [8]

Cn1cc(NC(=O)c2cc(NC(=O)c3cc(NC=O)cn3C)cn2C)cc1C(=O)NCCC(=N)N
inactive: [1] | [2] | [3] | [4] | [5] | [6] | [8]

O=S(=O)(c1ccccc1)c1ccc(Cl)cc1
inactive: [1] | [2] | [3] | [4] | [5] | [6] | [8]
